# Data from ChEMBL document CHEMBL1157539, “Thousands of chemical starting points for antimalarial lead identification” (Nature, 2010).
# Key:
# Format in all cases: functional
# [1] = tested on: Plasmodium falciparum; assay: GSK_TCMDC: Inhibition of Plasmodium falciparum 3D7 in whole red blood cells, using parasite LDH activity as an index of growth. Test compounds present at 2uM
# [2] = tested on: Plasmodium falciparum; assay: GSK_TCMDC: Inhibition of Plasmodium falciparum Dd2 in whole red blood cells, using parasite LDH activity as an index of growth. Test compounds present at 2uM
# [3] = tested on: HepG2; assay: GSK_TCMDC: Percent inhibition of human HepG2 cell line. Test compounds present at 10uM.
SMILES,Inhibition [1] [%],Inhibition [2] [%],Inhibition [3] [%]
CCOc1ccc2[nH]c(C)cc(=NN=Cc3ccc(Cl)cc3)c2c1,100,100,0
Cc1ccc(C)c(CC(=O)N2CCC(n3c(C)nc4ccc(F)cc43)CC2)c1,100,99,0
Nc1ncnc2cc(-c3cccc(NC(=O)Nc4ccccc4)c3)sc12,94,33,4
CCOc1cc2ncnc(Nc3ccc(OCc4ccccc4Br)c(OC)c3)c2cc1OCC.Cl,100,82,1
CN1CCN(CCCN(Cc2cccc(-c3cccc(CNCc4ccc5c(c4)OCO5)c3)c2)C(=O)CCC2CCCC2)CC1.O=C(O)C(F)(F)F,98,80,85
CCC(=O)Nc1nnc(Cc2ccc(OC)c(OC)c2)s1,93,1,0
CN(C)c1ccc(-c2ccc(C(=O)NC3CCN(Cc4cccc(C(F)(F)F)c4)CC3)s2)cc1.O=C(O)C(F)(F)F,96,77,35
O=C(CCc1c[nH]cn1)Nc1ccc(-c2ccc(-c3nc4ccccc4[nH]3)cc2)cc1,98,70,46
Cl.NCC1(c2nc(-c3ccc(Cl)c(O)c3)c(-c3ccncc3)[nH]2)CCCCC1,98,98,48
CC(C)c1cccc(OCC2CCN(c3ncc(C(=O)Nc4ccccc4)cc3Cl)CC2)c1,89,88,9
CN(C)CCNCc1ccc(-c2ccc3c(Nc4ccc(Oc5ccccc5)cc4)ccnc3c2)o1,100,99,19
